# Structures can show the parent of a compound that is named as a salt. ± gives the standard deviation of the averaged measurements.
# Tested on: Danio rerio Tg(wt1b:EGFP) embryo, pronephros
# Test: fraction of imaged embryos annotated as normal kidney; higher = less nephrotoxic; extreme values may be limits of the assay
# Conditions: 25 µM; exposure: 24-48 hpf
# Outline: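 Dechorionated Tg(wt1b:EGFP) zebrafish embryos were exposed in 12-well plates to 25 μM compound in 0.5% DMSO, 5 mM HEPES-buffered E3 with 0.003% PTU, from 24 to 48 hpf at 28.5°C. Tricaine-anaesthetised larvae were oriented dorsally in agarose-filled 96-well plates, and pronephroi were imaged by widefield fluorescence (470 nm, 10 z-slices). Each embryo was manually annotated from maximum projections. The read-out is the fraction of embryos per treatment assigned to the normal-kidney category.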
row,SMILES,fraction of imaged embryos annotated as normal kidney
1,CN1CCCN(C(c2ccccc2)c2ccc(Cl)cc2)CC1 (centres undefined) [Homochlorcyclizine dihydrochloride],1
2,CC(C)NC[C@@H](O)COc1ccc(CC(N)=O)cc1 [(R)-(+)-Atenolol],0.917
3,CC(C)OC(=O)C(C)(C)Oc1ccc(C(=O)c2ccc(Cl)cc2)cc1 [Fenofibrate],0
4,NCCc1cc[nH]n1 [Betazole hydrochloride],0.917

# Tested on: Danio rerio Tg(wt1b:EGFP) embryo, pronephros
# Test: pronephric angle neck segment to proximal convoluted tubule (mean of left and right), fold change vs DMSO control; higher = larger pronephric angle
# Conditions: 25 µM; exposure: 24-48 hpf
# Outline: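 In HEPES-buffered E3 with 0.003% PTU and 0.5% DMSO, dechorionated Tg(wt1b:EGFP) zebrafish embryos were exposed to 25 μM compound from 24 to 48 hpf at 28.5°C. Pronephroi were then imaged dorsally at 470 nm in 10 z-slices, in 96-well plates filled with agarose. On maximum projections, a Fiji macro turned 16 manually placed reference points into distances and angles, and values more than 2 SD from the feature mean were excluded. Features are fold changes relative to the mean of DMSO-treated embryos from the same day.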
row,SMILES,pronephric angle neck segment
1,COC(=O)C1=C(C#N)NC(C)=C(C(=O)OC(C)C)C1c1cccc([N+](=O)[O-])c1 (centres undefined) [Nilvadipine],1.09 ± 0.17
2,NCc1ccc(S(N)(=O)=O)cc1 [Mafenide hydrochloride],0.9512 ± 0.0031
3,Clc1ccccc1C(c1ccccc1)(c1ccccc1)n1ccnc1 [Clotrimazole],1.26 ± 0.1
4,CCN1CCN(c2cc3c(cc2F)c(=O)c(C(=O)O)cn3C2CC2)CC1 [Enrofloxacin],1.01 ± 0.037
5,Nc1c(Br)cc(Br)cc1CN[C@H]1CC[C@H](O)CC1 [Ambroxol hydrochloride],1.003 ± 0.0037
6,CNCC(O)c1ccc(OC(=O)C(C)(C)C)c(OC(=O)C(C)(C)C)c1 (centres undefined) [Dipivefrin hydrochloride],1.03 ± 0.081
7,CCCc1nn(C)c2c(=O)[nH]c(-c3cc(S(=O)(=O)N4CCN(C)CC4)ccc3OCC)nc12 [Sildenafil],0.9607 ± 0.0012
8,NS(=O)(=O)c1cc2c(cc1Cl)N=C(CSCc1ccccc1)NS2(=O)=O [Benzthiazide],0.965 ± 0.028
9,CC(C)(C(=O)O)c1ccc(C(O)CCCN2CCC(C(O)(c3ccccc3)c3ccccc3)CC2)cc1 (centres undefined) [Fexofenadine hydrochloride],0.956 ± 0.033
10,CC(C)NCC(O)c1ccc(NS(C)(=O)=O)cc1 (centres undefined) [Sotalol hydrochloride],1.01 ± 0.043
11,Cc1ccsc1/C=C/C1=NCCCN1C [Morantel tartrate],1.01 ± 0.019
12,C[C@H](Cc1cc2c(c(C(N)=O)c1)N(CCCO)CC2)NCCOc1ccccc1OCC(F)(F)F [Silodosin],0.992 ± 0.028
13,OCCN1CCN(CCCN2c3ccccc3C=Cc3ccccc32)CC1 [Opipramol dihydrochloride],1.02 ± 0.076
14,CCCCNc1ccc(C(=O)OCCOCCOCCOCCOCCOCCOCCOCCOCCOC)cc1 [Benzonatate],1.09 ± 0.039
15,O=C(COc1ccc(Cl)cc1)N1CCN(Cc2ccc3c(c2)OCO3)CC1 [Fipexide hydrochloride],1.24 ± 0.11
16,C[C@H]1C[C@H]2[C@@H]3CCC4=CC(=O)C=C[C@]4(C)[C@@]3(F)[C@@H](O)C[C@]2(C)[C@@]1(O)C(=O)CO [Betamethasone],1.04 ± 0.053
17,Cc1ccc(NC(=O)c2ccc(CN3CCN(C)CC3)cc2)cc1Nc1nccc(-c2cccnc2)n1 [Imatinib],1.01 ± 0.018
18,c1ccc2c(CC3=NCCN3)cccc2c1 [Naphazoline hydrochloride],1.006 ± 0.0059
19,CN(N=O)C(=O)N[C@@H](C=O)[C@@H](O)[C@H](O)[C@H](O)CO [Streptozotocin],1.01 ± 0.025
20,Nc1nc(F)nc2c1ncn2[C@@H]1O[C@H](CO)[C@@H](O)[C@@H]1O [Fludarabine],0.975 ± 0.025

row,SMILES,pronephric angle neck segment
1,"C[C@](N)(Cc1ccc(O)c(O)c1)C(=O)O [Methyldopa (L,-)]",1.001 ± 0.0027
2,NC(Cc1cc(I)c(Oc2cc(I)c(O)c(I)c2)c(I)c1)C(=O)O (centres undefined) [Thyroxine (L)],1.02 ± 0.029
3,CCCC(CCC)C(=O)O [Valproic acid],1.11 ± 0.14
4,Cn1c(=O)c2c(ncn2CC(=O)O)n(C)c1=O [Acefylline],1.02 ± 0.035
5,CO[C@@]1(NC(=O)CSCC#N)C(=O)N2C(C(=O)O)=C(CSc3nnnn3C)CS[C@@H]21 [Cefmetazole sodium salt],0.944 ± 0.042
6,O=C(O)COC(=O)Cc1ccccc1Nc1c(Cl)cccc1Cl [Aceclofenac],1.24 ± 0.15
7,CCC1=C(C)CN(C(=O)NCCc2ccc(S(=O)(=O)NC(=O)N[C@H]3CC[C@H](C)CC3)cc2)C1=O [Glimepiride],1 ± 0.03
8,Nc1nnc(-c2cccc(Cl)c2Cl)c(N)n1 [Lamotrigine],0.998 ± 0.039
9,CCN(CC)C(=O)/C(C#N)=C/c1cc(O)c(O)c([N+](=O)[O-])c1 [Entacapone],1.28 ± 0.14
10,CCCC1O[C@@H]2C[C@H]3[C@@H]4CCC5=CC(=O)C=C[C@]5(C)[C@H]4[C@@H](O)C[C@]3(C)[C@]2(C(=O)CO)O1 (some centres undefined) [Budesonide],1.04 ± 0.12
11,CC(C)C(=O)Nc1ccc([N+](=O)[O-])c(C(F)(F)F)c1 [Flutamide],1.05 ± 0.031
12,NS(=O)(=O)c1cc2c(cc1C(F)(F)F)NC(Cc1ccccc1)NS2(=O)=O (centres undefined) [Bendroflumethiazide],1.09 ± 0.083
13,CCN(CC)C(=O)C1(c2ccccc2)CC1CN (centres undefined) [Milnacipran hydrochloride],0.9653 ± 0.008
14,COc1ccc2cc([C@H](C)C(=O)O)ccc2c1 [Naproxen],1.52 ± 0.036
15,CC(Oc1c(Cl)cccc1Cl)C1=NCCN1 (centres undefined) [Lofexidine],0.96 ± 0.028
16,CC(C)NC(=N)NC(=N)Nc1ccc(Cl)cc1 [Proguanil hydrochloride],1.02 ± 0.054
17,CN1CCCN(C(c2ccccc2)c2ccc(Cl)cc2)CC1 (centres undefined) [Homochlorcyclizine dihydrochloride],1.013 ± 0.0017
18,CC(C)NC[C@@H](O)COc1ccc(CC(N)=O)cc1 [(R)-(+)-Atenolol],0.977 ± 0.029
19,CC(C)OC(=O)C(C)(C)Oc1ccc(C(=O)c2ccc(Cl)cc2)cc1 [Fenofibrate],1.801 ± 0.0082
20,NCCc1cc[nH]n1 [Betazole hydrochloride],1.05 ± 0.012
